Experimental data taken from PubChem BioAssay (EPA / NIEHS).
“And” between values parts separate entries of the source, which are not always exact repeats. Equal values may be shown once. The source made the active and inactive calls. Rule for the calls: active = hit-call score of the fitted dose curve at least 0.9, where 1 is the maximum; inactive = score below 0.9.

Read-out: E-selectin (Homo sapiens) (UniProt P16581)
Test: BSK_SAg_Eselectin: BioMAP Diversity Plus: SAg Assay for Eselectin Biomarker Activity (AID 2283091)
Conditions: primary human HUVEC with PBMC; actives raise or lower the signal
Description: BSK_SAg is a cell-based, multiplexed-readout assay that uses umbilical vein endothelium and peripheral blood mononuclear cells, a human vascular primary cell co-culture, with measurements taken at 24 hours after chemical dosing in a 96-well plate.BSK_SAg_Eselectin is an assay component measured in the BSK_SAg assay. It measures E-selectin antibody related to regulation of gene expression using ELISA technology.Data from the assay component BSK_SAg_Eselectin was analyzed into 1 assay endpoint. This assay endpoint, BSK_SAg_Eselectin, was analyzed with bidirectional fitting relative to DMSO as the negative control and baseline of activity. Using a type of binding reporter, gain or loss-of-signal activity can be used to understand changes in the signaling as they relate to the gene SELE. Furthermore, this assay endpoint can be referred to as a primary readout, because this assay has produced multiple assay endpoints where this one serves a signaling function. To generalize the intended target to other relatable targets, this assay endpoint is annotated to the cell adhesion molecules intended target family, where the subfamily is selectins.
The levels of cell surface (or secreted, indicated by the prefix "s") biomarker endpoints were measured by ELISA. Overt cytotoxicity to cells in confluent adherent cultures (all systems other than the BT system) was assessed by measuring total protein levels using sulforhodamine B (SRB) staining in parallel cultures at the time of biomarker measurements, indicated as SRB endpoints. For proliferation assays for adherent cell types, individual cell types are cultured at sub-confluence and relative cell numbers quantified by SRB staining at time points optimized for each system (48 h: 3C and CASM3C systems; 72 h: BT and HDF3CGF systems; 96 h: SAg system). SRB was performed by staining cells with 0.1% SRB after fixation with 10% TCA and reading wells at 560 nm.Viability and proliferation of PBMC (T cells) was quantified by Alamar Blue reduction for the SAg and BT systems. For PBMC viability (referred to as PBMC Cytotoxicity within the assay endpoint names), cells were plated (75,000/well in a 96-well plate) and then chemical samples added for 1 h before addition of activators, SEB and TSST-1 (20 ng/mL final concentration each). Cells were incubated for 90 h. Then, Alamar Blue (20 uL/well) (Invitrogen, Cat DAL1100) was added for 6 h, and the plates were read with a fluorescence microplate reader at 546/580 nm (excitation/emission). For PBMC proliferation, cells were plated and activated as above but incubated for only 16 h prior to addition of Alamar Blue. Plates were read after 6 h.

Sequence of E-selectin (Homo sapiens) (P16581 whole entry, looked up): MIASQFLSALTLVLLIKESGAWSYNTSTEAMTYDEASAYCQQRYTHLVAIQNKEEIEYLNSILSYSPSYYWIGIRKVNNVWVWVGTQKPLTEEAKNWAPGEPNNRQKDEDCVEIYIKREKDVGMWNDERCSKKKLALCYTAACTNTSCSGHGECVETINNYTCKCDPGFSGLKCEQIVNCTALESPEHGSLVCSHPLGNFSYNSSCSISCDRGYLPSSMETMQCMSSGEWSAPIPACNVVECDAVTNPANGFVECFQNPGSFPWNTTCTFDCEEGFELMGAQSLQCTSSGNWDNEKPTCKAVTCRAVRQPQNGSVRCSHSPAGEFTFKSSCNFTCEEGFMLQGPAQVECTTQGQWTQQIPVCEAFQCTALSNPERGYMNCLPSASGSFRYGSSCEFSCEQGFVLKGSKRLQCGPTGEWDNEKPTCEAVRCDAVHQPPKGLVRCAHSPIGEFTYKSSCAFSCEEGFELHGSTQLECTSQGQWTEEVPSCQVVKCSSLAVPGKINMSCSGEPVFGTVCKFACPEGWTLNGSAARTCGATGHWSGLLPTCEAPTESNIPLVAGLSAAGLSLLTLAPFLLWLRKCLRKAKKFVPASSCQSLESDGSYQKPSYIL

Row | Compound | outcome | AC50
1 | CC(C)=CCCC(C)CCO (stereo not given) | inactive | 
2 | CCOCCOCCOCCO | inactive | 
3 | CCNc1ccccc1 | inactive | 
4 | Cc1[nH]cnc1C[C@H]1CCc2c(C)c3ccccc3n2C1=O |  | 30.8 µM (active)
5 | Cn1c(=O)c2c(ncn2C)n(C)c1=O | inactive | 
6 | CC1(C)C(=O)N(Br)C(=O)N1Br | inactive | 
7 | COc1ccc2sc(C(=O)Nc3nnn[nH]3)c(OC(C)C)c2c1 |  | 30 µM (active)
8 | C1N2CN3CN1CN(C2)C3 | inactive | 
9 | COC(=O)CC(=O)OC | inactive | 
10 | CC(=O)OCCC(C)C | inactive | 
11 | CC(C)=CCCC(C)=CC=O | inactive | 
12 | Nc1ccc(Nc2ccccc2)cc1 |  | 2.72 µM (active)
13 | CCCCC(CC)COC(=O)CCCCCCCCC(=O)OCC(CC)CCCC (stereo not given) | inactive | 
14 | COC(=O)c1ccccc1O | inactive | 
15 | CC(C)=CCC/C(C)=C\CO | inactive | 
16 | COc1cccc(-c2ccc(/C=C\CN3CCCCCC3)cc2Cl)c1 |  | 29.8 µM (active)
17 | O=c1n(CC2CO2)c(=O)n(CC2CO2)c(=O)n1CC1CO1 (stereo not given) |  | 10.7 µM (active)
18 | CC1=CC(=O)CC(C)(C)C1 | inactive | 
19 | O=P(OC(CCl)CCl)(OC(CCl)CCl)OC(CCl)CCl |  | 20 µM (active)
20 | Fc1ccccc1[C@@H](F)COC1CCC(Nc2ncnc3[nH]ncc23)CC1 (stereo not given in full) | inactive | 

Row | Compound | outcome | AC50
21 | CCCN(C1CCN(C(=O)C2CCNCC2)CC1)[C@@H]1CCc2ccc(OC)cc2C1 | inactive | 
22 | Cc1ccc(C)c(O)c1 | inactive | 
23 | CCCCCCc1ccc(O)cc1O |  | 33.6 µM (active)
24 | Cc1ccc(O)cc1 | inactive | 
25 | Cn1cnc([N+](=O)[O-])c1Sc1ncnc2nc[nH]c12 |  | 6.91 µM (active) and 12.6 µM (active) and 16.9 µM (active)
26 | Cc1c(-c2cccnc2)c2ccccc2n1CCCCC(=O)O | inactive | 
27 | CCOc1cccc(-n2cc(C(=O)N3CCN(c4cc(C(=O)O)c5ccccc5c4)CC3)nc2-c2ccc(C)cc2)c1 |  | 19.2 µM (active)
28 | CC[C@H]1CC[C@H](NCc2cc3c(cc2OC)[C@H]2C[C@H]2C(=O)N3C)[C@H](c2ccccc2)N1 | inactive | 
29 | CC(=O)OC[C@H]1O[C@@](COC(C)=O)(O[C@H]2O[C@H](COC(C)=O)[C@@H](OC(C)=O)[C@H](OC(C)=O)[C@H]2OC(C)=O)[C@@H](OC(C)=O)[C@@H]1OC(C)=O | inactive | 
30 | CC/C(=C\C(=N/O)C(N)=O)C(C)[N+](=O)[O-] (stereo not given) | inactive | 
31 | CC[C@H]1OC(=O)[C@H](C)[C@@H](O[C@H]2C[C@@](C)(OC)[C@@H](O)[C@H](C)O2)[C@H](C)[C@@H](O[C@@H]2O[C@H](C)C[C@H](N(C)C)[C@H]2O)[C@](C)(O)C[C@@H](C)C(=O)[C@H](C)[C@@H](O)[C@]1(C)O | inactive | 
32 | Nc1cccc(N)c1 | inactive | 
33 | CCCCCCCCCCCCCCCO |  | 33.5 µM (active)
34 | NC(=O)NO | inactive | 
35 | CC(C)CC(C)(O)C#CC(C)(O)CC(C)C (stereo not given) | inactive | 
36 | CCCC(=O)OCC | inactive | 
37 | CC(C)c1cccc(C(C)C)c1N1C(=O)c2ccc(O)cc2C1=O |  | 30.9 µM (active)
38 | O=C(NS(=O)(=O)/C=C/c1ccccc1)c1ccc(F)cc1Cl | inactive | 
39 | CN(C)c1ccc(N=NS(=O)(=O)O)cc1 | inactive | 
40 | O=C(CCCCCCCCc1cccnc1)N1CCC(C=C(c2ccccc2)c2ccccc2)CC1 |  | 7.71 µM (active)
